Screening results: PubChem BioAssay, National Center for Advancing Translational Sciences (NCATS)
Hits are enriched below; roughly 9% of the tested compounds scored in any of these assays.
ALDH1A1 inh: inhibitors of human aldehyde dehydrogenase 1A1; Purified ALDH1A1, NADH fluorescence, propionaldehyde substrate; 7.3% of 220,000 active; Potency, µM (highest dose often 75.3 µM), without a hit: at the highest dose activity, negative = inhibition, most hits filed as inhibitors; AID 1030; P00352;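 further: potency means the concentration at half of the fitted maximal effect; plate controls were no enzyme wells and a reference inhibitor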
HPGD inh: HPGD (human) dehydrogenase inhibition | P15428 | purified HPGD, NADH fluorescence kinetic, PGE2 substrate | Potency, µM, for the others: at the highest dose activity change, negative = inhibition, usual class: inhibitors | 4.3% of 150,000 active | AID 894; further: potency means the concentration at half of the fitted maximal effect
Target sequence (P15428 whole entry, looked up): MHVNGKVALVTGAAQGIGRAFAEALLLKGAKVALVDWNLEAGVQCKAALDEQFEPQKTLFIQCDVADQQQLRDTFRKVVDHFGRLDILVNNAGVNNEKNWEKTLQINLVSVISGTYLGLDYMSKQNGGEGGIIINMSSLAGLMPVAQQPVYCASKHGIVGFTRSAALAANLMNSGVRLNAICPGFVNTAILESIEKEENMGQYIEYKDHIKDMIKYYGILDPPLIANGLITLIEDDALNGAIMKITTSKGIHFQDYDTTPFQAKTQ
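NADH formation kinetics: reaction with 30 uM PGE2 and 1 mM NAD+ (final), 20 nM enzyme, Tris-HCl pH 8 with Tween 20, after 15 min compound preincubation at room temperature. Fluorescence change, last versus first of five reads.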
IMPase cell inh: IMPase inhibition in cells. inhibition (IP1 accumulation), % at 46.1 µM. AID 901. 120,000 tested, under 10 active. CHO-M1 cells, IP1 accumulation, HTRF TR-FRET ratio. P97697; active means well fitted curve in the direction sought with a large enough effect in the signal ratio, not every such curve was filed as active; inconclusive means small, poorly fitted or top-dose-only effect, or a change in a side signal; inactive means no such curve, though single readings can be large or run the other way; the % refers to the signal ratio;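 further: cells stimulated with carbachol in lithium chloride buffer; plate controls were DMSO basal wells for no effect and reference inhibitor wells for full effect; higher means more IMPase inhibition seen as more IP1 and lower FRET ratio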
Target sequence (P97697 whole entry, looked up): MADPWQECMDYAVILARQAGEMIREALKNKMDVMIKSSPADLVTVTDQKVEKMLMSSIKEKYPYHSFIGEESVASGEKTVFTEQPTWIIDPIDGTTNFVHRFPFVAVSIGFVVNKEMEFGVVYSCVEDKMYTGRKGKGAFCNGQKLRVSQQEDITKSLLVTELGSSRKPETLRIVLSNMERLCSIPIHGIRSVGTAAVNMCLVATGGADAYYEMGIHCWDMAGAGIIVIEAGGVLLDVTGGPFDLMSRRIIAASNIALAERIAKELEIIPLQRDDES
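CHO-M1 cells (CHO stably expressing M1 receptor), compound up to 46 uM final, stimulated with carbachol (50 uM as added) in buffer with 50mM LiCl, pH 7.4, 30 min at 37C. Cytosolic IP1 read by TR-FRET; AC50 from Hill fits.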
* marks the source's active call; other numbers are inactive results; u = inconclusive; x = not tested or not shown; [ ] = another dose, or the depositor's remark. Unless noted, the call rests on the fitted dose curve; in most records, active means well fitted inhibition curve with a large enough effect (not every such curve was filed as active); inconclusive means small, poorly fitted or top-dose-only effect, or another doubt; inactive means no such curve, though single readings can be large or run the other way. Unless noted, on the % scale 0 is the no-effect control and ±100 the full control effect.

SMILES	ALDH1A1 inh	HPGD inh	IMPase cell inh
CC(C)C[C@H](N)c1nnc(S(=O)(=O)Cc2cccc(F)c2)o1	12.6µM*	-27.0%	-8.8
CCOC(=O)N1CCN(C(=O)CN(c2ccccc2F)S(=O)(=O)c2ccc(C)cc2)CC1	x	x	-4.9
COc1ccc(S(=O)(=O)NCCOc2ccccc2)cc1OC	-0.3%	-8.6%	-10.4
CC(=O)Nc1ccc(NC(=O)c2ccco2)cc1	-1.5%	-12.2%	5.6
CCCCc1ccc(N=N/C(C(=O)Nc2cc(OC)c(NC(C)=O)cc2OC)=C(/C)O)cc1	1.5%	-6.6%	x
COc1ccc2nc(SCC(=O)Nc3ccc(S(=O)(=O)N4CCCC4)cc3)c(C#N)cc2c1	u	-12.6%	-10.3
O=C(CN1CCN(Cc2ccc(F)cc2)C1=O)NC1CCCC1	-10.9%	x	x
Cc1snc(S(=O)(=O)Cc2c(Cl)cccc2Cl)c1C#N	-25.4%	-8.5%	4.5
CC(=O)OCc1c(C(F)(F)F)nn(C)c1Oc1ccccc1	-10.5%	-0.9%	6.4
CCOC(=O)C1=C(C)NC(=S)NC1c1cc(C)sc1C (stereo unspecified)	39.8µM*	x	x
O=C(c1nn2c(C(F)(F)F)cc(-c3ccco3)nc2c1Br)N1CCCc2ccccc21	7.94µM*	-26.0%	11.8
CC(=O)c1cn(-c2ccc(Cl)cc2)c(=O)n(Cc2ccc(Br)cc2)c1=O	8.8%	x	x
CC(C)C(c1nnnn1Cc1ccc(F)cc1)N1CCN(c2ccc(O)cc2)CC1 (stereo unspecified)	3.98µM*	x	x
COC(=O)c1cc(=O)n(-c2ccc(F)cc2)c(=Nc2ccc(F)cc2)s1	7.5%	-6.2%	x
Cc1nc(CS(=O)(=O)c2ccccc2)cc(Sc2ccc(Cl)cc2Cl)n1	u	-2.5%	5.8[1.84 µM]
CCc1ccccc1Nc1nc2ccccc2c2nncn12	x	x	-0.8
O=C(N/N=C/c1ccc(O)c(O)c1O)/C(=C/c1ccc([N+](=O)[O-])cc1)NC(=O)c1ccccc1	10µM*	25.1µM*	4.5
CSc1ncc2c(n1)-c1cc(C)ccc1SC2	-6.6%	-7.3%	2.2
C/C(=N\NC(=O)c1ccc(Br)cc1)c1ccccc1	0.6%	-10.8%	0.5
Cc1ccc(OCC(=O)NNC(=O)C(=O)N2CCCC2)c(C)c1	1.8%	-2.9%	x
CCOC(=O)c1sc(NC(=O)CSc2nc(C)cc(-c3ccccc3)n2)c(C#N)c1C	3.16µM*	7.08µM*	-0.9
Cn1c(SCC(=O)c2ccc3c(c2)OCO3)nnc1C1COc2ccccc2O1 (stereo unspecified)	u	-22.6%	2.9
O=C(CSc1ccccn1)Nc1nc2ccccc2s1	-7.2%	-4.6%	x
COC(=O)[C@@]1(Cc2ccc(F)cc2)[C@H]2c3cc(C(=O)N4CCCC4)n(CCN4CNCC4=O)c3C[C@H]2CN1C(=O)c1ccccc1	-1.7%	-8.2%	x
CCOC(=O)c1ccccc1NC(=O)Nc1cc2c(cc1N1CCCC1)n(C)c(=O)n2C	x	x	34.7
SMILES	ALDH1A1 inh	HPGD inh	IMPase cell inh
O=C1CCC/C(=N\NC(=O)COc2ccc(Cl)cc2)C1	-0.8%	x	x
COc1cc(NC(=O)CCCC(=O)OCC(F)(F)C(F)F)nc(OC)n1	-21.9%	-10.8%	-1.3
Cc1oc(-c2ccccc2)nc1CS(=O)CC(=O)N1CCc2ccccc2C1 (stereo unspecified)	25.1µM*	u	1.6
CN(C)S(=O)(=O)c1cc(NC(=O)CN2CCN(c3ccccc3)CC2)ccc1Cl	-3.3%	3.1%	3.3
O=C(/C=C/N1CCOCC1)c1cc2ccccc2o1	17.8µM*	-13.9%	-14.3[1.84 µM]
Cn1c(SCC(=O)N2CCCc3ccccc32)nnc1-c1c[nH]c2ccccc12	u	0.5%	1.5
CCOC(=O)CSc1nnc([C@H](Cc2ccccc2)NC(=O)OC(C)(C)C)o1	-14.9%	-10.8%	5.8
Cc1ccc(S(=O)(=O)N(C)c2ccc(C(=O)N3CCc4ccccc4C3)cc2)cc1	0.6%	x	x
CCCc1cc(=O)[nH]c(SCC(=O)c2cc(C)n(C(C)COC)c2C)n1 (stereo unspecified)	1.0%	-1.2%	6.6
Nc1nonc1C(=O)NCCN=Cc1ccccc1O	5.7%	-14.3%	-0.3
CCC(=O)Nc1cccc(NC(=S)NC(=O)c2ccccc2)c1	u	-6.7%	x
Cc1c(C(=O)O)sc(=S)n1-c1ccccc1	-6.8%	x	5.9
CCCCC(C=O)CC (stereo unspecified)	-8.1%	-8.8%	x
C=CCNC(=O)CCCc1ccccc1	9.2%	-20.7%	-6.1
O=C(NCc1cccs1)C1CC(=O)N(c2ccc(Cl)cc2)C1 (stereo unspecified)	-0.8%	x	x
CCc1cc(=O)oc2cc(C)c(CN3CCCC(C)C3)c(O)c12 (stereo unspecified)	u	-8.1%	-6.3
COC(=O)C1CCN(C(=O)COC(=O)COc2ccc(C#N)cc2)CC1	4.8%	x	x
O=C(/C=C/c1cccs1)Nc1nc(-c2ccccc2)cs1	3.1%	-14.5%	9.9
CCS(=O)(=O)N1CCN(c2ccc(C(=O)NC3C4CC5CC(C4)CC3C5)cc2[N+](=O)[O-])CC1 (stereo unspecified)	7.08µM*	-1.2%	-0.8
Cc1ccnc(NC(=O)CCC(=O)N(CC(=O)NCc2ccccc2)Cc2cccs2)c1	15.8µM*	x	x
CC(=O)c1cccc(NC(=S)NC(=O)c2ccccc2Cl)c1	u	20µM*	x
CCc1c(C)sc(NC(=O)c2ccco2)c1C(=O)N1CCOCC1	22.4µM*	u	8.3
CCN(CC)C(=O)CSc1nnc(COc2ccccc2)n1CC	-8.8%	-4.0%	-0.5
Cc1ccc(C#CC2C=CC(Oc3ccc4c(c3)OCO4)C(CO)O2)c(C)c1 (stereo unspecified)	0.3%[13.5 µM]	x	x
CCCS(=O)(=O)N1CCC(C(=O)NCc2ccc3c(c2)OCO3)CC1	-8.1%	x	x
SMILES	ALDH1A1 inh	HPGD inh	IMPase cell inh
c1ccc(CSc2nnnn2-c2cccc3ccccc23)nc1	20µM*	-3.8%	-1.8
COc1ccc(C2/C=C\CN(S(=O)(=O)c3ccc(C)cc3)CC(=O)N2Cc2cccc(F)c2)cc1 (stereo unspecified)	1.7%	-12.4%	x
CC(C(O)C12CC3CC(CC(C3)C1)C2)N1CCCCC1 (stereo unspecified)	-1.7%	x	x
Cc1nn(Cc2c(Cl)cccc2Cl)c(C)c1NC(=O)CCCn1nc([N+](=O)[O-])c(Cl)c1C	6.31µM*	-4.2%	-3.8
O=S(=O)(c1ccc(NC(=S)NCCc2ccccc2)cc1)N1CCOCC1	-13.4%	-5.4%	x
COC(=O)C1=C(C)NC(=O)NC1c1ccsc1 (stereo unspecified)	-1.6%	-6.8%	u
COCCSc1nnc(NC(=O)C2CC(=O)N(c3ccc(Cl)cc3)C2)s1 (stereo unspecified)	-3.0%	x	x
COc1cc(C2Nc3ccc4ncccc4c3C3=C2C(=O)CC(C)(C)C3)cc(OC)c1O (stereo unspecified)	12.6µM*	-13.1%	10.9
CCOC(=O)C1=C(C)NC2=C(C(=O)CCC2)C1c1ccc(N(C)C)cc1 (stereo unspecified)	28.2µM*	-1.3%	-13.2
Cn1c(N2CCCCC2)nc2c1c(=O)n(Cc1cccc(Br)c1)c(=O)n2C	-1.3%	-14.1%	-15.1
Cc1ccc(S(=O)(=O)N2CCN(C(=O)N(C)C)CC2)cc1	-9.6%	x	x
Cc1ccc2[nH]c(=O)c(C(c3nnnn3C3CCCC3)N(Cc3cccnc3)Cc3ccco3)cc2c1 (stereo unspecified)	4.47µM*	-4.2%	10.1
O=[N+]([O-])c1ccc(CSc2ncnc3c2ncn3[C@@H]2O[C@@H](CO)[C@@H](O)[C@H]2O)cc1	x	x	3.3
CC(=O)Nc1ccc(-c2csc(NCc3ccco3)n2)cc1	u	u	0.0
O=C(/N=C1\NC(=O)C(F)(C(F)(F)F)S1)NC1CCCCC1 (stereo unspecified)	7.08µM*	7.94µM*	-3.2
O=C(/C=C/c1ccco1)N1CCN(S(=O)(=O)/C=C/c2ccccc2)CC1	7.94µM*	x	x
